Screening data as filed in PubChem BioAssay.
FID counter: compounds displacing fluorescent DNA intercalator, primary screen, artefact control for HCV NS3 helicase inhibitor project, biochemical, FID fluorescence; DNA fluorescent intercalator displacement; inhibition, % at 7.9 µM; 290,000 compounds, 0.17% hits; AID 1845, 2009; in the data active = inhibition above about 37%;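 also: 0% = vehicle and 100% = reference compound; higher means more ethidium bromide displaced from hairpin DNA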
MEKK3 PB1 HTS: modulators of MEKK3-MEK5 PB1 binding, primary screen, biochemical, wildtype MEKK3, multiplex bead flow cytometry, Alexa488-MEK5. Mitogen-activated protein kinase kinase kinase 3 (Homo sapiens), Q99759. bead-based flow cytometry, Alexa488-MEK5 binding to MEKK3; actives lie on both sides; 0 = blocked by unlabeled MEK5, 100 = vehicle. binding response (% of control), % at 10 µM. 290,000 compounds, 1.4% hits. AID 1529, 2009;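 active = binding response more than 3 SD above or below the average of its plate-row segment, actives on both sides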;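 also: Alexa488 bead fluorescence after subtracting the streptavidin-only scavenger bead signal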
dFosB activator: activators of delta FosB homodimer, primary screen, biochemical, fluorescence polarization, TAMRA-CDK5 oligo, single point | Protein FosB (Mus musculus), P13346 | purified delta FosB; percent of positive-control signal above neutral wells | activation, % at 25 µM | 340,000 compounds, 0.99% hits | AID 493131, 2011;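 active = mean activation above about 17%, with every replicate also reaching it, limit read from the data, passing the limit was not always enough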
Target sequence (P13346 whole entry, looked up): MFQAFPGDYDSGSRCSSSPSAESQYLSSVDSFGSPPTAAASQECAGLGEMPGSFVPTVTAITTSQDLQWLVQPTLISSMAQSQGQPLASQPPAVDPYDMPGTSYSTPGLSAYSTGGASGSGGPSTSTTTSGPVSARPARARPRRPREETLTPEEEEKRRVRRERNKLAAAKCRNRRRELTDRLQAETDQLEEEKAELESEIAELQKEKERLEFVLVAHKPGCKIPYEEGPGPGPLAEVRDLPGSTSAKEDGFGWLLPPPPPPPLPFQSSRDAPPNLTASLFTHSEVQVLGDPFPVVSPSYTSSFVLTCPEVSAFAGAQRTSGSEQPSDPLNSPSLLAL
MEKK2wt PB1 HTS: modulators of MEK5 binding to wildtype MEKK2, primary screen, biochemical, multiplex bead flow cytometry, Alexa488-MEK5 | Alexa488-MEK5 binding to MEKK2 WT; actives lie on both sides | 290,000 compounds, 1.1% hits | binding response (% of control), % at 10 µM | AID 1531, 2009; in the data active = binding response below about 67% or above about 130%
MEKK2mut PB1 HTS: MEK5 binding signal on mutant MEKK2 PB1, primary screen, biochemical, multiplex bead flow cytometry, Alexa488-MEK5. percent response, % at 10 µM. AID 1530, 2009. 290,000 compounds, 0.35% hits. Alexa488-MEK5 binding to MEKK2 mutant; in the data active = percent response above about 24%, passing the limit was not always enough
MEKK2wt confirm: modulators of MEK5 binding to wildtype MEKK2, confirmation, biochemical, single concentration, multiplex bead flow cytometry; shares compounds with MEKK3 PB1 HTS; Alexa488-MEK5 binding to MEKK2 WT; actives lie on both sides; binding response (% of control), % at 10 µM; 5,900 compounds, 2.4% hits; AID 1892, 2009; in the data active = binding response below about 16% or above about 210%; inactive = in between
MEKK2mut confirm: mutant MEKK2 PB1-MEK5 binding signal retest – biochemical, single concentration, multiplex bead flow cytometry, confirmation; shares compounds with MEKK3 PB1 HTS; Alexa488-MEK5 binding to MEKK2 mutant; percent response, % at 10 µM; 5,900 compounds, 2% hits; in the data active = percent response mostly above about 71%, no sharp cut-off; inactive = mostly below about 38%;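 also: higher means compound restores mutant binding toward wildtype level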
MEKK3 confirm: MEKK3 wild-type PB1 binding to MEK5, inhibitors, confirmation, biochemical, bead multiplex flow cytometry, single concentration, wildtype | shares compounds with MEKK3 PB1 HTS | Alexa488-MEK5 binding to MEKK3; hits give low values | binding response (% of control), % at 10 µM | 5,900 compounds, 1.8% hits | AID 1894, 2009;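 active = binding response below 72% of control, or above a set upper limit, though filed actives all read lower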;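 also: 100% = DMSO only wells and 0% = binding blocked by excess unlabeled MEK5; lower values mean stronger disruption of MEK5 binding to MEKK3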
* marks the source's active call; other numbers are inactive results; ? = inconclusive; . = not tested or not shown; [ ] = remark or other dose. An excerpt weighted towards active compounds, which were near 2.9% of everything screened.

SMILES	FID counter	MEKK3 PB1 HTS	dFosB activator	MEKK2wt PB1 HTS	MEKK2mut PB1 HTS	MEKK2wt confirm	MEKK2mut confirm	MEKK3 confirm
CC(C)(C)C(=O)Nc1nc2c(s1)CN(Cc1ccccc1)CC2	2	98	4	102	-5	.	.	.
CCOC(=O)c1c(S(=O)(=O)NCc2ccc(OC)cc2)c(C)n(C)c1C	-23	103	-11	103	1	.	.	.
CC(=O)N1CCN(CC(=O)O)CC1	6	98	.	92	-12	.	.	.
COc1cccc(C(=O)NCCS(=O)(=O)N2CC(C)CC(C)C2)c1 (stereo unspecified)	.	.	-5	.	.	.	.	.
CCOc1cc(/C=N/N=C(N)N)ccc1OCc1ccc(Cl)cc1	8	104	56*	149*	6	202	63	109
CC(C)C(=O)NNC(=O)CSc1nc(C2CCCCC2)nc2ccccc12	-1	140*	?	108	2	103	3	104
COc1cc(NC(=O)c2ccc(Br)cc2)c(OC)cc1NC(=O)c1ccccc1	-9	90	3	84	-19	.	.	.
N=c1c2c(-c3ccccc3)c(-c3ccccc3)n(Cc3ccco3)c2ncn1Cc1ccco1	12	112	-3	152*	41*	155	25	104
COc1ccc(NC(=O)CSc2nc(N)c(C#N)cc2C#N)cc1	4	98	-2	101	4	.	.	.
O=S(=O)(NCCOc1ccccc1Cl)c1ccc2oc3ccccc3c2c1	-5	.	-3	.	.	.	.	.
O=C1c2cccc3cccc(c23)C(=O)N1c1nccs1	-3	104	-3	110	5	.	.	.
Cc1ccc(-n2cc(CNCCCn3ccnc3C)c(-c3ccc(F)cc3)n2)cc1	24	115	-24	306*	178*	204	77*	116
CC(C)CC(=O)NC(=S)Nc1cccc(NC(=O)c2ccccc2)c1	-14	154*	-11	105	-1	105	3	103
CCOC(=O)c1ccc(S(=O)(=O)NNC(=O)c2cccc(N(C)C)c2)cc1	-18	3.0*[inhibitor]	-8	3.0*[inhibitor]	4	98	-3	100
COc1cc(-n2c(C)nc3cc(C(=O)O)ccc32)cc(OC)c1OC	2	99	-6	102	-5	.	.	.
Cc1ccc(NC(=O)c2cc(S(=O)(=O)NCCC3=CCCCC3)ccc2F)cc1	-18	128*	-9	109	0	98	-6	104
COc1ccc(-c2nc(-c3cccc(C)c3)nc(N3CCN(C)CC3)c2C#N)cc1	-3	107	0	144	32*	149	38	108
CC(=O)N1CCc2c(sc(NC(=O)Cc3ccc(C)cc3C)c2C#N)C1	-25	98	12	99	7	.	.	.
COc1ccc(CCNC(=O)CSc2ccc(-c3ccccc3)nn2)cc1	-2	131*	.	104	0	99	-12	97
CCOC(=O)C1=C(C)Nc2ccccc2N=C1NC(=O)c1cccc(S(=O)(=O)N(C)C)c1	-23	3.0*[inhibitor]	-8	3.0*[inhibitor]	-24	103	1	103
COCCN(C(=S)Nc1cccc(OC)c1)C1CCN(C(C)C)CC1	5	137*	-1	108	0	106	6	101
Cc1ccc(NC(=O)c2ccc(CN3CCN(C)CC3)cc2)cc1Nc1nccc(-c2cccnc2)n1	.	115	?	.	.	.	.	103
CN(CCOc1ccc(-c2ccn(S(=O)(=O)c3cccc4ccccc34)n2)cc1)c1ccccn1	4	1.0*[inhibitor]	5	2.0*[inhibitor]	-16	100	0	105
O=C(O)c1cc(-c2cccnc2)nc2ccc(Br)cc12	-3	95	-11	79	-17	.	.	.
O=C(CSc1ccc(-c2nc3ccccc3[nH]2)cn1)Nc1ccc(S(=O)(=O)NC2CC2)cc1	-8	165*	-7	112	1	102	0	98
SMILES	FID counter	MEKK3 PB1 HTS	dFosB activator	MEKK2wt PB1 HTS	MEKK2mut PB1 HTS	MEKK2wt confirm	MEKK2mut confirm	MEKK3 confirm
Cc1c(Br)c(C(F)(F)F)nn1CC(=O)NCc1ccccc1	-4	132*	14	102	0	91	-6	93
COc1ccc(S(=O)(=O)N2CCCCCC2)cc1C(=O)Nc1cc(C)ccn1	.	.	-31	.	.	.	.	.
CN(C)c1ccc(CNC23CC4CC(CC(C4)C2)C3)cc1	5	.	.	.	.	.	.	.
COc1cc(CNc2cccc3[nH]c(C(F)(F)F)nc23)cc(OC)c1	-8	109	-14	149*	24*	100	0	106
O=C(Nc1ccc(C(=O)NC2CCCCC2)cc1)c1cccnc1	-1	93	-2	101	1	.	.	.
Cc1ccc(C)c(N=Nc2ccc(O)c3ncccc23)c1	-14	102	-12	84	-10	.	.	.
Cc1ccc(NC(=O)c2ccco2)c(NC(=O)c2ccc(Cl)cc2)c1	-21	100	-5	97	0	.	.	.
Cc1ccc(NC(=S)N(Cc2ccco2)C2CCN(C(C)C)CC2)cc1	0	132*	3	105	1	104	5	99
CCCOCCOC(=O)C1=C(C)NC(=O)NC1c1cc(Cl)c(O)c(OC)c1 (stereo unspecified)	-10	1.0*[inhibitor]	-2	-2.0*[inhibitor]	-28	104	3	105
N#C/C(=C\C=C\c1ccccc1[N+](=O)[O-])c1nc(-c2ccc3c(c2)OCO3)cs1	-1	104	-5	24*	30*	93	-4	96
C=C(C)COc1ccc(-c2n[nH]c(C)c2-c2ccc(OC)cc2)c(O)c1	3	83	-5	121	9	.	.	.
c1ccn(-c2ccc(-c3ccn[nH]3)cc2)c1	-9	99	-1	95	-5	.	.	.
O=C(Nc1ccccc1N1CCOCC1)c1ccc(Cl)nc1	-5	72*[inhibitor]	-8	86	1	101	-2	100
O=C(CN1C(=O)NC2(CCCCCC2)C1=O)Nc1ccc(Cl)cc1Cl	.	.	1	.	.	.	.	.
